Measurements as given in PubChem BioAssay (NCATS).
Records with an inconclusive call do not appear. Calls of active or inactive are those of the source. The call rests on the fitted dose curve; in most records, active means well fitted curve in either direction with a large enough effect (not every such curve was filed as active); inconclusive means small, poorly fitted or top-dose-only effect, or another doubt; inactive means flat fitted curve, though single readings scatter.

molecular target: Mitogen-activated protein kinase 10 (Mus musculus) (UniProt Q61831); test: JNK3 AlphaScreen Assay (AID 530); settings: JNK3 lysate, c-Jun phosphorylation; series mostly up to 11.4 µM; activity change, negative = inhibition: at the top concentration;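 further: kinase came from lysate of stimulated human HepG2 cells; signal reports phosphorylation of biotinylated GST-cJun 1-79 at Ser73 with 10 µM ATP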
Outline: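 qHTS titrations with 15 min compound pre-incubation before adding ATP (10 uM final). Read-out: AlphaScreen of Ser73-phosphorylated biotin-GST-cJun using HepG2 lysate JNK3 activated by IL-1β and TNFα.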
On the % scale 0 is the no-effect control and ±100 the full control effect.

Activity change, negative = inhibition, inactive:
COC(=O)CC[C@@H](C)[C@@H]1CC[C@@H]2[C@@H]3CC[C@H]4C[C@@H](O)CC[C@@]4(C)[C@@H]3CC[C@]21C -1.72%, N#CCCn1c(=O)c(-c2ccccc2)nc2cnc(N3CCNCC3)nc21 2.75% [at 57.1 µM], NCCNc1ncnc2ccc(Cl)cc12 -3.91%, O=C(NCCO)c1ccc(Cl)cc1 -0.0663%, O=c1cc(CF)[nH]c(=S)[nH]1 2.84%, c1ccc2cc(-c3cc(-c4cc(-c5ccc6ccccc6c5)on4)no3)ccc2c1 5.05%, OC[C@H](S)CS 5.15%, O=C(O)c1[nH]c(=O)[nH]c(=O)c1CN1CCCCC1 1.92%, CN(C)CN1C(=O)S/C(=C2/C(=O)N(CN(C)C)c3ccccc32)C1=O 2.29%, COc1ncc2nc(-c3cc(F)cc(F)c3)c(=O)n(CCc3ccccc3)c2n1 -9% [at 57.1 µM], NC(=O)c1ncn([C@@H]2O[C@@H](CO)[C@@H](O)[C@H]2O)n1 17.8% [at 57.1 µM], CC(C)(C)c1ccc([C@@H](O)CCCN2CCC(C(O)(c3ccccc3)c3ccccc3)CC2)cc1 -3.22% [at 25.6 µM], O=C(O)/C(=C\c1ccccc1)c1ccccc1 4.66%, NCCCc1ccc2oc3ccccc3c2c1 0.35%, O=C(O)c1cc(-c2ccc(-c3ccccc3)cc2)nc2cc3ccccc3cc12 2.06%, N=c1ccn2c(n1)O[C@@H]1[C@@H](O)[C@H](CO)O[C@H]12 16% [at 57.1 µM], COc1cc(N=Nc2cccc(S(N)(=O)=O)c2)c2ccccc2c1N -17.2%

Potency, inactive:
Cc1nnc(SCC2=C(C(=O)O)N3C(=O)[C@@H](NC(=O)Cn4cnnn4)[C@@H]3SC2)s1
